Source: PubChem BioAssay AID1159580 (chemical genetic matrix, 2015)
Hit rate of the full screen: of about 5,500 compounds, about 2,000 (36%) were called active. Not shown: some 18% with an inconclusive outcome. Cut-off read from the data, not from the text of the source: active = normalized growth mostly below about 0.91 (no sharp cut-off); inconclusive = no clear call, values can overlap the other calls; inactive = mostly above about 0.92. This is one part of the list.

Test: chemical genetic growth profiling, strain panel (AID 1159580);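 note: tested at 20 µM; growth read once vehicle control cultures reached saturation at 30 °C; 1 = growth at the plate median or of vehicle wells; lower values mean less growth of the strain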
Details: growth OD
[1] = S. cerevisiae deletion strains, locus YDR150W, strain NUM1, active compounds read low
[2] = S. cerevisiae deletion strains, locus YPL055C, strain LGE1, active compounds read low
[3] = S. cerevisiae deletion strains, locus YPL241C, strain CIN2, active compounds read low

Measured: normalized growth

CSC(N)=NCCC[C@H](N)C(=O)O
inactive: S. cerevisiae deletion strains, locus YAL040C, strain CLN3, active compounds read low 1.1 | S. cerevisiae deletion strains, locus YCL061C, strain MRC1 (second series), active compounds read low 1.01 | [1] 1.02 | S. cerevisiae deletion strains, locus YDR363W, strain ESC2, active compounds read low 0.997 | S. cerevisiae deletion strains, locus YER002W, strain NOP16, active compounds read low 1.02 | S. cerevisiae deletion strains, locus YMR307W, strain GAS1, active compounds read low 1 | S. cerevisiae deletion strains, locus YNL175C, strain NOP13, active compounds read low 1.01 | S. cerevisiae deletion strains, locus YNL197C, strain WHI3, active compounds read low 1 | S. cerevisiae deletion strains, locus YNL224C, strain SQS1, active compounds read low 1 | S. cerevisiae deletion strains, locus YOR083W, strain WHI5 (second series), active compounds read low 1 | [2] 1 | [3] 1.01

COc1ccc(OC)c(S(=O)(=O)N2CCc3cc(OC)c(OC)cc3C2C)c1 (stereo unspecified)
inactive: S. cerevisiae deletion strains, locus YAL013W, strain DEP1, active compounds read low 1 | S. cerevisiae deletion strains, locus YBR229C, strain ROT2, active compounds read low 0.998 | S. cerevisiae deletion strains, locus YCL061C, strain MRC1, active compounds read low 0.994 | S. cerevisiae deletion strains, locus YDL101C, strain DUN1, active compounds read low 0.972 | S. cerevisiae deletion strains, locus YDL134C, strain PPH21, active compounds read low 0.992 | [1] 0.909 | S. cerevisiae deletion strains, locus YEL061C, strain CIN8, active compounds read low 0.998 | S. cerevisiae deletion strains, locus YGR078C, strain PAC10, active compounds read low 0.99 | S. cerevisiae deletion strains, locus YHR030C, strain SLT2, active compounds read low 0.996 | S. cerevisiae deletion strains, locus YHR087W, strain rtc3, active compounds read low 1.03 | S. cerevisiae deletion strains, locus YJL187C, strain SWE1, active compounds read low 1.01 | S. cerevisiae deletion strains, locus YJR043C, strain POL32, active compounds read low 0.973 | S. cerevisiae deletion strains, locus YJR075W, strain HOC1, active compounds read low 0.999 | S. cerevisiae deletion strains, locus YKL190W, strain CNB1, active compounds read low 0.984 | S. cerevisiae deletion strains, locus YLR039C, strain RIC1, active compounds read low 0.948 | S. cerevisiae deletion strains, locus YLR058C, strain SHM2 (second series), active compounds read low 1.02 | S. cerevisiae deletion strains, locus YLR085C, strain ARP6, active compounds read low 1.02 | S. cerevisiae deletion strains, locus YLR262C, strain YPT6, active compounds read low 1.02 | S. cerevisiae deletion strains, locus YML094W, strain GIM5, active compounds read low 1.03 | S. cerevisiae deletion strains, locus YMR219W, strain ESC1, active compounds read low 1 | S. cerevisiae deletion strains, locus YMR263W, strain SAP30, active compounds read low 1.01 | S. cerevisiae deletion strains, locus YNL153C, strain GIM3, active compounds read low 0.994 | S. cerevisiae deletion strains, locus YNL298W, strain CLA4 (second series), active compounds read low 0.993 | S. cerevisiae deletion strains, locus YNL322C, strain KRE1, active compounds read low 1 | S. cerevisiae deletion strains, locus YNR030W, strain Alg12, active compounds read low 1 | [2] 1.02 | [3] 0.996 | S. cerevisiae deletion strains, locus YPR135W, strain CTF4, active compounds read low 0.947 | S. cerevisiae strains, strain wild type, active compounds read low 0.972
